Laboratory results reported in PubChem BioAssay (EPA / NIEHS).
Values joined by “and” are separate entries in the source; they are usually repeats but may differ in a detail not shown here. Identical values can stand only once. Where a structure was tested more than once in an assay, its records may differ in their call. Active and inactive are the calls of the source. How the source made its calls: active means hit-call score of the fitted dose curve at least 0.9, where 1 is the maximum; inactive means score below 0.9.

Key:
[1] = BSK_CASM3C_SRB: Viability Assessment in the BioMAP Diversity Plus: CASM3C Assay (AID 2283050); conditions: primary human coronary artery smooth muscle cells;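 further: total protein by SRB staining as cytotoxicity measure in parallel cultures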
[2] = read-out: Thrombomodulin, THBD (gene 7056); assay: BSK_CASM3C_Thrombomodulin: BioMAP Diversity Plus: CASM3C Assay for Thrombomodulin Biomarker Activity (AID 2283051); conditions: primary human coronary artery smooth muscle cells; actives raise or lower the signal;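 further: thrombomodulin protein level measured by ELISA 24 h after dosing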
[3] = read-out: Tissue Factor, F3 (gene 2152); assay: BSK_CASM3C_TissueFactor: BioMAP Diversity Plus: CASM3C Assay for Tissue Factor Biomarker Activity (AID 2283052); conditions: primary human coronary artery smooth muscle cells; actives raise or lower the signal;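 further: cell surface tissue factor protein level read by ELISA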
[4] = read-out: Interferon-gamma inducible Protein 10 (IP10), CXCL10 (gene 3627); assay: BSK_hDFCGF_IP10: BioMAP Diversity Plus: hDFCGF Assay for Interferon-gamma inducible Protein 10 (IP10) Biomarker Activity (AID 2283053); conditions: primary human foreskin fibroblasts; actives raise or lower the signal
Summary of the method: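 IP-10 levels, quantified by ELISA, are taken from human foreskin fibroblast cultures 24 h after chemical treatment, with DMSO serving as negative control and baseline for bidirectional analysis.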

[5] = read-out: Urokinase-type plasminogen activator receptor (uPAR), PLAUR (gene 5329); assay: BSK_CASM3C_uPAR: BioMAP Diversity Plus: CASM3C Assay for Urokinase-type plasminogen activator receptor (uPAR) Biomarker Activity (AID 2283054); conditions: primary human coronary artery smooth muscle cells; actives raise or lower the signal;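 further: cell-surface uPAR protein level quantified by ELISA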
[6] = read-out: Vascular cell adhesion molecule 1 (VCAM1), VCAM1 (gene 7412); assay: BSK_CASM3C_VCAM1: BioMAP Diversity Plus: CASM3C Assay for Vascular cell adhesion molecule 1 (VCAM1) Biomarker Activity (AID 2283055); conditions: primary human coronary artery smooth muscle cells; actives raise or lower the signal;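 further: VCAM-1 protein level quantified by ELISA on the cells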
[7] = read-out: Collagen III, COL3A1 (gene 1281); assay: BSK_hDFCGF_CollagenIII: BioMAP Diversity Plus: hDFCGF Assay for Collagen III Biomarker Activity (AID 2283056); conditions: primary human foreskin fibroblasts; actives raise or lower the signal
Summary of the method: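 Response relative to DMSO, fitted in both directions, reflects ELISA-measured collagen III in human primary skin fibroblasts 24 h after compound addition.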

[8] = read-out: Epidermal growth factor receptor (EGFR), EGFR (gene 1956); assay: BSK_hDFCGF_EGFR: BioMAP Diversity Plus: hDFCGF Assay for Epidermal growth factor receptor (EGFR) Biomarker Activity (AID 2283057); conditions: primary human foreskin fibroblasts; actives raise or lower the signal
Summary of the method: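 Measured by ELISA: EGFR levels on primary human foreskin fibroblasts 24 h after chemical treatment, analysed relative to DMSO with bidirectional fitting.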

[9] = read-out: Interleukin-8 (IL8), CXCL8 (gene 3576); assay: BSK_hDFCGF_IL8: BioMAP Diversity Plus: hDFCGF Assay for Interleukin-8 (IL8) Biomarker Activity (AID 2283058); conditions: primary human foreskin fibroblasts; actives raise or lower the signal
Summary of the method: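 Fibroblast monolayers (human foreskin, hDFCGF) received test chemical for 24 h before ELISA detection of IL-8; either increases or decreases relative to DMSO count as activity.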

[10] = BSK_hDFCGF_Proliferation: Cell Proliferation Assessment in the BioMAP Diversity Plus: hDFCGF Assay (AID 2283059); conditions: primary human foreskin fibroblasts;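 further: curves fitted for both rise and fall of signal versus DMSO baseline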
Summary of the method: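 This proliferation readout used SRB total-protein staining of human foreskin fibroblasts […], normalized to DMSO with bidirectional curve fitting.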

[11] = read-out: Macrophage colony-stimulating factor (MCSF), CSF1 (gene 1435); assay: BSK_hDFCGF_MCSF: BioMAP Diversity Plus: hDFCGF Assay for Macrophage colony-stimulating factor (MCSF) Biomarker Activity (AID 2283060); conditions: primary human foreskin fibroblasts; actives raise or lower the signal
Summary of the method: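 fibroblasts (human foreskin, primary), 24 h post-dose; M-CSF by ELISA; bidirectional fit, DMSO = baseline.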

[12] = BSK_hDFCGF_SRB: Viability Assessment in the BioMAP Diversity Plus: hDFCGF Assay (AID 2283061); conditions: primary human foreskin fibroblasts;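 further: cells exposed to compound for 24 h before the read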
Summary of the method: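 SRB-based viability read on primary human skin fibroblasts at 24 h: TCA fixation, 0.1% dye, 560 nm. Gain or loss of signal is fitted against the DMSO negative control.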

[13] = read-out: TIMP metallopeptidase inhibitor 1 (TIMP1), TIMP1 (gene 7076); assay: BSK_hDFCGF_TIMP1: BioMAP Diversity Plus: hDFCGF Assay for TIMP metallopeptidase inhibitor 1 (TIMP1) Biomarker Activity (AID 2283062); conditions: primary human foreskin fibroblasts; actives raise or lower the signal
Summary of the method: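 Bidirectional curve fitting against DMSO baseline yielded this endpoint, based on ELISA detection of TIMP-1 in primary human foreskin fibroblasts exposed to compound for 24 h.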

[14] = read-out: Monokine induced gamma interferon (MIG), CXCL9 (gene 4283); assay: BSK_hDFCGF_MIG: BioMAP Diversity Plus: hDFCGF Assay for Monokine induced gamma interferon (MIG) Biomarker Activity (AID 2283063); conditions: primary human foreskin fibroblasts; actives raise or lower the signal
Summary of the method: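 Endpoint derived by bidirectional fitting relative to DMSO; MIG quantified via ELISA in primary human foreskin fibroblasts harvested 24 h after dosing.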

[15] = read-out: Matrix Metallopeptidase 1 (MMP1), MMP1 (gene 4312); assay: BSK_hDFCGF_MMP1: BioMAP Diversity Plus: hDFCGF Assay for Matrix Metallopeptidase 1 (MMP1) Biomarker Activity (AID 2283064); conditions: primary human foreskin fibroblasts; actives raise or lower the signal
Summary of the method: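 Primary human foreskin fibroblasts exposed to chemicals for 24 h; MMP1 measured by ELISA. Cytotoxicity tracked by SRB staining in parallel cultures; bidirectional fit relative to DMSO.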

[16] = read-out: Vascular cell adhesion molecule 1 (VCAM1), VCAM1 (gene 7412); assay: BSK_hDFCGF_VCAM1: BioMAP Diversity Plus: hDFCGF Assay for Vascular cell adhesion molecule 1 (VCAM1) Biomarker Activity (AID 2283065); conditions: primary human foreskin fibroblasts; actives raise or lower the signal;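 on AC50: VCAM-1 protein level quantified by ELISA after 24 h chemical exposure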
Summary of the method: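 Measured after 24 h chemical treatment of primary human skin fibroblasts, VCAM-1 was detected by ELISA and concentration-response analysed in both directions versus DMSO vehicle.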

[17] = read-out: Intercellular Adhesion Molecule 1 (ICAM1), ICAM1 (gene 3383); assay: BSK_KF3CT_ICAM1: BioMAP Diversity Plus: KF3CT Assay for Intercellular Adhesion Molecule 1 (ICAM1) Biomarker Activity (AID 2283067); conditions: primary human keratinocytes with fibroblasts; actives raise or lower the signal
Summary of the method: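 Bidirectional curve fitting against a DMSO baseline was applied to ICAM-1 ELISA signal from primary human skin co-cultures harvested 24 h after treatment, with SRB staining of parallel wells for overt cytotoxicity.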

[18] = read-out: Interferon-gamma inducible Protein 10 (IP10), CXCL10 (gene 3627); assay: BSK_KF3CT_IP10: BioMAP Diversity Plus: KF3CT Assay for Interferon-gamma inducible Protein 10 (IP10) Biomarker Activity (AID 2283068); conditions: primary human keratinocytes with fibroblasts; actives raise or lower the signal
Summary of the method: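 Signal is secreted/surface IP-10 by ELISA in a human primary skin co-culture of keratinocytes and foreskin fibroblasts, taken 24 h post-dosing; DMSO served as negative control.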

[19] = BSK_KF3CT_SRB: Viability Assessment in the BioMAP Diversity Plus: KF3CT Assay (AID 2283069); conditions: primary human keratinocytes with fibroblasts;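 further: total protein by sulforhodamine B staining as a cytotoxicity measure; fitted for both signal gain and loss against DMSO baseline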
Summary of the method: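 Human keratinocyte and foreskin fibroblast co-culture exposed to chemical for 24 h. Total protein measured in parallel cultures by 0.1% sulforhodamine B staining after 10% TCA fixation, read at 560 nm; bidirectional fit relative to DMSO.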

[20] = read-out: Plasminogen activator inhibitor-1 (PAI1), SERPINE1 (gene 5054); assay: BSK_hDFCGF_PAI1: BioMAP Diversity Plus: hDFCGF Assay for Plasminogen activator inhibitor-1 (PAI1) Biomarker Activity (AID 2283066); conditions: primary human foreskin fibroblasts; actives raise or lower the signal
Summary of the method: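 PAI-1 levels, determined by ELISA, served as the endpoint in human foreskin fibroblast cultures exposed to compound for 24 h, with DMSO as baseline.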

Measured: AC50

OCC(F)(OC(F)(F)C(F)(OC(F)(F)C(F)(F)C(F)(F)F)C(F)(F)F)C(F)(F)F (stereo unspecified)
active: [4] 2.4 µM and 2.74 µM | [7] 2.23 µM and 1.98 µM | [8] 5.4 µM | [9] 5.05 µM | [10] 4.48 µM and 4.13 µM | [11] 2.34 µM and 1.91 µM | [12] 6.02 µM and 5.36 µM | [13] 3.33 µM | [14] 2.24 µM and 2.52 µM | [15] 4.57 µM and 4.92 µM | [16] 2.25 µM and 2.1 µM | [17] 4.83 µM and 3.33 µM | [18] 5.01 µM and 4.55 µM | [19] 5.66 µM and 4.19 µM
inactive: [1] | [2] | [3] | [5] | [6] | [8] | [9]

CCCCCCCCCCCCS
inactive: [2] | [3] | [8] | [17] | [18]
active: [1] 28.5 µM | [4] 11.3 µM | [5] 30.3 µM | [6] 6.76 µM | [9] 20 µM | [10] 3.2 µM | [11] 9.73 µM | [12] 11.7 µM | [13] 8.95 µM | [14] 17 µM | [15] 10.2 µM | [16] 7.26 µM | [20] 10.8 µM | [19] 32.9 µM

CCOC(=O)C=Cc1ccccc1
active: [3] 0.0239 µM
not listed: [7] | [20]
inactive: all other assays above

CC1=CC(C)C(C=O)C(C)C1 (stereo unspecified) (tested in a mixture with another compound)
not listed: [20]
inactive: all other assays above

CCCCCCCC1CCCC1=O (stereo unspecified)
active: [1] 36.6 µM | [3] 31.8 µM | [5] 29.5 µM | [6] 30.9 µM | [10] 33.3 µM | [17] 30.6 µM | [19] 35.1 µM
not listed: [20]
inactive: all other assays above
